The whole screen tested about 640,000 compounds, of which about 9,300 (1.5%) were called active. Cut-off read from the data, not from the text of the source: active = inhibition above about 32%; inactive = the rest. Only a selection was taken, and actives are over-represented in it overall.
Assay: TEAD-YAP interaction inhibition, primary screen, TEAD-YAP interaction inhibitor project, luminescence, HEK-TIYL cells (AID 1259422);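 note: 0% = median of test compound wells and 100% = reference inhibitor wells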
Details: TEAD-Gal4/YAP UAS-luciferase luminescence, at 9.12 µM, hits give high values

| Structure (SMILES) | inhibition |
| --- | --- |
| COC(=O)c1ccc(Nc2ncnc3nc[nH]c23)cc1 | 12.4% (inactive) |
| c1ccc(-n2nnnc2SCc2nc3ccccc3s2)cc1 | -47.7% (inactive) |
| CC(=O)Nc1ccc(Nc2ncnc3nc(-c4c(C)noc4C)[nH]c23)cc1 | -7.16% (inactive) |
| N#Cc1ccccc1N=c1oc2ccccc2cc1-c1nc2ccccc2[nH]1 | -44.7% (inactive) |
| COc1ccc(-c2cnnc(N(C)Cc3cnn(C)c3)n2)cc1 | 36.4% (active) |
| Cc1cc(/C=C2\Sc3ccccc3N2C)cc(C)[n+]1CCO | 73.5% (active) |
| CC(=O)C1=C(c2ccc(C(C)(C)C)cc2)N(C(C)=O)n2cnnc2S1 | 84% (active) |
| c1ccc2c(-c3nc(NC4CC4)c4ncn(-c5ccsc5)c4n3)csc2c1 | 13.5% (inactive) |
| Cc1ccc(S(=O)(=O)Nc2ccc3oc(C)c(C(=O)NN)c3c2)cc1 | 10.1% (inactive) |
| CC(NC(=O)CCc1ccccc1)c1nnc2n1CCN(Cc1cccc(F)c1F)CC2 (stereo unspecified) | -34.9% (inactive) |
| COc1ccc(NC(=O)CN(c2cc(C(F)(F)F)ccc2Cl)S(=O)(=O)c2ccccc2)cc1 | 56.2% (active) |
| Cc1ccc2[nH]c3c(=O)n(N)cnc3c2c1 | -5.24% (inactive) |
| Cc1cc(C)nc(SCC(=O)Nc2cc(C(=O)O)cc([N+](=O)[O-])c2)n1 | -2.98% (inactive) |
| CCCOc1ccc(N2C(=O)CC(NCCc3ccc(Cl)cc3)C2=O)cc1 (stereo unspecified) | -11% (inactive) |
| COc1ccccc1-n1nc(C(=O)N2CCN(c3ccccc3)CC2)c2ccccc2c1=O | 0.45% (inactive) |
| c1ccc(-n2ncc3c(N4CCCC4)ncnc32)cc1 | 37.8% (active) |
| COCCNc1nc(-c2c[nH]c3ccccc23)cs1 | 0.65% (inactive) |
| CC(=O)N(c1cccc(C)c1)C1SC(=O)N(c2cccc(C)c2)C1=O (stereo unspecified) | 3.53% (inactive) |
| Cc1csc2nc(-c3ccc(NC(=O)COc4ccccc4)cc3)cn12 | 78.2% (active) |
| O=C(NCCc1ccc(Cl)cc1)c1ccc2c(=O)n(CCc3ccccc3)c(=S)[nH]c2c1 | 6.42% (inactive) |
| CC(C)N(CC(=O)N1c2ccccc2CC1C)Cc1ccccc1 (stereo unspecified) | -1.32% (inactive) |
| CS(=O)(=O)N(CC(=O)NCCC1=CCCCC1)c1ccc(OCc2ccccc2)cc1 | 5.23% (inactive) |
| O=C1CSC(c2ccc(F)c(F)c2)N1c1ccc(Br)cc1 (stereo unspecified) | -4.77% (inactive) |
| Fc1ccccc1-c1nc(NCC2CCCO2)c2ccccc2n1 (stereo unspecified) | 25.9% (inactive) |
| CCN1CCCC1CNC(=O)CSCc1nc(-c2ccccc2F)oc1C (stereo unspecified) | -9.37% (inactive) |
| CCOC(=O)C1=CN(Cc2ccc(Cl)cc2)C=C(C(=O)OCC)C1c1cccc(OCc2ccccc2)c1 | 5.47% (inactive) |
